# Source: PubChem BioAssay (NCI)
# The panel holds about 83,000 compounds, 20% with a hit somewhere; the sample as a whole holds those more often.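 Note: values are percent growth. 100 is the growth of untreated cells, values between 100 and 0 indicate rising inhibition; between -100 and 0 indicates cell death.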 Unmarked numbers belong to inactive results. The source made the active and inactive calls. How the source made its calls: active means growth percent below 10; inactive means the rest.
# Assays:
# Assay in all cases: NCI-60 one-dose screen, 48 h (100 = growth as untreated, 0 = no growth, -100 = all killed)
# SK-MEL-2 melanoma = conditions: 10 µM unless noted
# SN12C renal = conditions: 10 µM unless noted
# UO-31 renal = conditions: 10 µM unless noted
# TK-10 renal = conditions: 10 µM unless noted
# ACHN renal = conditions: 10 µM unless noted
# A498 renal = conditions: 10 µM
# HL-60(TB) leukemia = conditions: 10 µM unless noted
# CCRF-CEM leukemia = conditions: 10 µM unless noted
# MOLT-4 leukemia = conditions: 10 µM unless noted
# SR leukemia = conditions: 10 µM unless noted
# RPMI-8226 leukemia = conditions: 10 µM unless noted
# OVCAR-8 ovarian = conditions: 10 µM unless noted
# OVCAR-5 ovarian = conditions: 10 µM unless noted
# OVCAR-4 ovarian = conditions: 10 µM unless noted
# SK-OV-3 ovarian = conditions: 10 µM unless noted
# IGROV1 ovarian = conditions: 10 µM unless noted
# OVCAR-3 ovarian = conditions: 10 µM unless noted
# HS 578T breast = conditions: 10 µM unless noted
# CAKI-1 renal = conditions: 10 µM unless noted
Compound,growth (SK-MEL-2 melanoma),growth (SN12C renal),growth (UO-31 renal),growth (TK-10 renal),growth (ACHN renal),growth (A498 renal),growth (HL-60(TB) leukemia),growth (CCRF-CEM leukemia),growth (MOLT-4 leukemia),growth (SR leukemia),growth (RPMI-8226 leukemia),growth (OVCAR-8 ovarian),growth (OVCAR-5 ovarian),growth (OVCAR-4 ovarian),growth (SK-OV-3 ovarian),growth (IGROV1 ovarian),growth (OVCAR-3 ovarian),growth (HS 578T breast),growth (CAKI-1 renal)
CC(C)CCC1(CCCl)C(=O)NC(=O)NC1=O,104%,95.6%,91%,100%,102%,89.4%,108%,95.3%,112%,102%,103%,101%,101%,99.4%,102%,108%,116%,106%,–
COc1ccc(/C=C\c2cc(OC)c(OC)c(OC)c2)c(NS(=O)(=O)c2ccc(C)cc2)c1O,-6.34% (active),35.6%,53.4%,65.2%,23.7%,–,9.18% (active),21.9%,20.8%,17.2%,31.5%,–,38.8%,31.5%,25.1%,32.2%,-30.9% (active),39.9%,19.8%
COc1ccc(/C=C\c2cc(OC)c(OC)c(OC)c2)cc1NS(=O)(=O)c1ccc(Cl)cc1,69.5%,79.8%,55.1%,80.2%,62.2%,47%,54.1%,78%,–,51.4%,64.3%,78.5%,83.4%,55%,81.9%,61.9%,76.6%,67.8%,42.8%
C[C@]12C[C@@H](CO)[C@H](O)C[C@@H]1CC[C@@H]1[C@@H]2CC[C@]2(C)[C@@H](O)CC[C@@H]12,86%,106%,89.6%,103%,101%,95.1%,71%,–,85.8%,79.4%,91.9%,96.8%,104%,105%,106%,105%,101%,–,94.1%
O=C1CCC2(O)[C@@H]3Cc4ccc(O)c5c4[C@]2(CCN3Cc2ccoc2)C1O5 (some centres not stated),106%,97.9%,78.8%,102%,98%,108%,95%,98.5%,101%,95.4%,101%,102%,98.7%,105%,105%,112%,107%,105%,99.3%
C=CC12CCN(CC1)C(C(O)c1ccnc3ccc(OC)cc13)C2 (configuration not stated),97.3%,83.5%,48.3%,88.4%,80.4%,56.9%,60.7%,75.8%,67.8%,37.1%,4.37% (active),92.3%,88.4%,76.9%,89.2%,81.4%,93.7%,90.4%,69.8%
CC(=O)[O][Hg][O]C(C)=O,90.3%,106%,96.9%,138%,108%,117%,35.2%,27.8%,84.8%,11.9%,–,98.7%,115%,94.3%,–,53.2%,34.5%,106%,92.3%
CN1CC(=O)N(O)C1(C)c1cccnc1 (configuration not stated),94.6%,101%,87.5%,97.7%,102%,97.2%,92.2%,106%,97.2%,92%,105%,99.3%,95.6%,111%,91.6%,102%,107%,108%,95.2%
COc1ccc(/C=C\c2cc(OC)c(OC)c(OC)c2)c(NS(=O)(=O)c2ccc(Cl)cc2)c1O,0.0535% (active),22.1%,33.7%,25.1%,25.9%,-13% (active),-38.8% (active),7.81% (active),10.1%,7.33% (active),7.02% (active),2.97% (active),49.2%,33.1%,21.9%,30.1%,-31.1% (active),10.9%,28.1%
O=[N+]([O-])c1ccc(OP(=O)(CCl)N(CCCl)CCCl)cc1 (configuration not stated),81.9%,112%,84.4%,99.6%,101%,109%,94.4%,–,89.7%,87.9%,104%,100%,99.6%,104%,106%,104%,118%,–,95.2%
Nc1ccc(OCCNS(=O)(=O)c2cccc(S(=O)(=O)F)c2)c(Cl)c1,88.9%,102%,-13.3% (active),102%,96.2%,70.8%,98.1%,93.5%,76.2%,93.3%,80.4%,115%,102%,64.1%,87.1%,97.3%,110%,93.6%,86.8%
CCC1(C(C)C)C(=O)NC(=S)NC1=O,117%,103%,97.4%,107%,98.5%,92.8%,102%,97.3%,105%,104%,98.8%,101%,102%,107%,118%,113%,101%,96.3%,99.8%
N/C(=N/N=C/c1ccncc1)N[N+](=O)[O-],104%,95.8%,93.8%,94.1%,101%,86.3%,109%,101%,84.2%,90.9%,106%,103%,94.2%,103%,111%,108%,113%,106%,99.2%
COC[C@@H]1C[C@@]2(C)[C@@H](CC[C@@H]3[C@@H]2CC[C@@]2(C)[C@H]3CC[C@]2(C)O)CC1=O,83.2%,107%,91.1%,85.2%,92.6%,111%,78.6%,–,90.4%,83.7%,84.5%,–,97.9%,101%,98.7%,98.9%,106%,–,94.4%
CC(=O)OC1CCC2C3CCC4=C/C(=N/OC(=O)c5ccc(N(CCCl)CCCl)cc5)CCC4(C)C3CC(C)C12 (configuration not stated),104%,72.6%,-32% (active),92.6%,58.1%,63.3%,33.7%,14.8%,57.7%,-7.87% (active),70.8%,54.5%,–,–,114%,-59.1% (active),59.7%,26.3%,73.9%
CCC1(C)CC(CCNCc2ccccc2O)(c2ccc(C)cc2)CCO1 (configuration not stated),104%,105%,101%,106%,102%,103%,97.3%,103%,101%,96%,98.2%,103%,100%,100%,–,95.6%,105%,104%,106%
O=C1C2CCC1C(N1CCCC1)CC2 (configuration not stated),103%,100%,87.5%,97.8%,102%,92.2%,97.2%,94.3%,98%,100%,98.7%,96.3%,101%,106%,106%,96%,106%,102%,97.7%
